# Test results taken from PubChem BioAssay AID778 (Sanford-Burnham Center for Chemical Genomics, 2007).
# Out of some 96,000 compounds screened, about 20,000 (21%) were called active.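 How the source made its calls: active means CYP2C19 inhibition above a set limit at 5 µM in the primary screen (cut at about 50% in these data); inactive means the rest.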 These entries were drawn from the full list.
# Biological target: Cytochrome P450 2C19 (Homo sapiens) (UniProt P33261)
# Experiment: blockers of cytochrome P450 2C19 activity – biochemical, luminescence, ADME assay, primary screen (AID 778);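 further: plate controls were negative control wells for no effect and 2.5 mM tranylcypromine positive control for full effect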
# Conditions: CYP2C19 Supersomes, luciferin-H EGE luminescence, 30 min; at 5 µM; hits give high values
# Chain of Cytochrome P450 2C19 (Homo sapiens) (P33261 whole entry, looked up): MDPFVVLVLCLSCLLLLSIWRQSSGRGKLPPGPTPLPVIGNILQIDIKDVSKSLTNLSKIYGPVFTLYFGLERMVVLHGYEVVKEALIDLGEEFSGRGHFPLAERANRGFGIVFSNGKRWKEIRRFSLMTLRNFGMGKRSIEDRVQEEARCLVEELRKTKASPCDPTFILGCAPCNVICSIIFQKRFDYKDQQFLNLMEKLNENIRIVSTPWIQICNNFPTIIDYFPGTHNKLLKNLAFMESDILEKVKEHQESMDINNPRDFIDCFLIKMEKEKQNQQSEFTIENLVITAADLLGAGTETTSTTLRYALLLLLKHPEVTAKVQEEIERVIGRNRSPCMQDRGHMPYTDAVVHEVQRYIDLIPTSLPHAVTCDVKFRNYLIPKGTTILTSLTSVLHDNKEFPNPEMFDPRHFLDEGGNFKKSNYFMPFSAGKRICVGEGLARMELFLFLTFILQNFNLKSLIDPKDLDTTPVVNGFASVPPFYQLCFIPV
row,Compound,inhibition
1,CN(C)Cc1c(C#N)c2ccccc2n1C,-0.3% (inactive)
2,O=C(OCc1nnc(-c2ccccc2)o1)c1ccc2c(c1)C(=O)N(CCc1ccccc1)C2=O,0.5% (inactive)
3,COc1cc(OC)c(C(=O)NC2CC(C)(C)NC(C)(C)C2)cc1OC,-7.8% (inactive)
4,N#CC(=C1CCCC1)c1nc(-c2ccc(Cl)cc2)cs1,43.3% (inactive)
5,O=C1NC(c2ccncc2)Nc2sc3c(c21)CCCC3 (stereo unspecified),82.8% (active)
6,CCOC(=O)c1c(CN2CCOCC2)n(-c2ccccc2)c2ccc(O)cc12,31.8% (inactive)
7,COc1ccc(-n2c(SCC(=O)Nc3ccc4c(c3)OCO4)nnc2C(C)N2CCCCC2)cc1 (stereo unspecified),16.9% (inactive)
8,COc1cccc(NC(=O)C(C)Oc2ccccc2)c1 (stereo unspecified),79.9% (active)
9,O=C(Nc1nnc(CCOCCOCCc2nnc(NC(=O)c3ccco3)s2)s1)c1ccco1,0.8% (inactive)
10,CC1CN(C(=O)CN2C(=O)NC(C)(c3ccccc3)C2=O)CC(C)O1 (stereo unspecified),-12.4% (inactive)
11,CC(C)c1cc(C(=O)O)n[nH]1,-11.8% (inactive)
12,Cc1ccc(C(=O)Nc2nnc(-c3cccs3)s2)cc1C,-8.8% (inactive)
13,COC(=O)CSc1nc(C2CC2)nc2ccccc12,63.2% (active)
14,CCC1C(C#N)=C(SC)NC2=C1C(=O)CC(C)(C)C2 (stereo unspecified),12.7% (inactive)
15,NC(=O)c1ccsc1NC(=O)c1ccco1,38.9% (inactive)
16,O=C(Nc1ccn(Cc2ccccc2F)n1)c1ccc(COc2ccc(Cl)cc2Cl)o1,57.8% (active)
17,Cn1c2c(c(=O)n(C)c1=O)CN(Cc1ccco1)CN2,0.4% (inactive)
18,COc1ccc(S(=O)(=O)Nc2ccc3oc(C)c(C(C)=O)c3c2)cc1,67.4% (active)
19,N#CC(C(N)=O)=C1CCC2(CC1)OCCCCO2,24.1% (inactive)
20,COc1ccc(C(=O)Nc2nc(-c3ccc(S(=O)(=O)N4CCOCC4)cc3)cs2)cc1,14.6% (inactive)
21,O=C(CN1C(=O)NC(Cc2ccccc2)(Cc2ccccc2)C1=O)NCC1CCCCC1,41.6% (inactive)
22,CCCCN(C)Cc1c(C)[nH]c2ccc(Cl)cc2c1=O,-11.4% (inactive)

row,Compound,inhibition
1,O=C(Nc1ccon1)c1sc2ccccc2c1Cl,1.4% (inactive)
2,CC1C/C(=N/NC(=O)c2cccs2)CC(C)(C)C1 (stereo unspecified),41.9% (inactive)
3,O=C(c1cccc(S(=O)(=O)N2CCOCC2)c1)N1CCOCC1,-6.3% (inactive)
4,CCOC(=O)N1CCN(C(=O)CSc2nnc(-c3c[nH]c4ccccc34)n2CCOC)CC1,4.5% (inactive)
5,c1csc(-c2cn3c(n2)SCC3)c1,-13.7% (inactive)
6,O=C(Nc1ccc(Sc2ccc(Br)cc2)cc1)c1ccco1,6.9% (inactive)
7,COc1cc2cc(CN(CCN3CCCC3)C(=O)Nc3ccccc3Cl)c(=O)[nH]c2cc1OC,7.9% (inactive)
8,Cc1ccc(CNC(=O)CN2CCN(Cc3ccc(Cl)cc3)C2=O)cc1,15.1% (inactive)
9,CCOC(=O)Cn1c(=O)oc2cc(S(=O)(=O)N(C)Cc3ccco3)ccc21,14.9% (inactive)
10,CCn1c(=N)c(S(=O)(=O)c2ccc(F)cc2)cc2c(=O)n3ccccc3nc21,69.6% (active)
11,O=C(Cc1c(F)cccc1Cl)N1CCN(C(=O)c2ccco2)CC1,11.2% (inactive)
12,Cc1ccc(Oc2ccc(N)cc2)cc1,87.9% (active)
13,O=C(Nc1ccc2c(c1)OCCO2)C(c1ccc(F)cc1)N1CCCCC1 (stereo unspecified),56.5% (active)
14,CC(=O)c1cnc(SCCN2C(=O)c3ccccc3C2=O)nc1C,57.8% (active)
15,O=Cc1c(N2CCN(c3cccc(Cl)c3)CC2)nc2ccccn2c1=O,99.4% (active)
16,COc1ccc(-c2nnc(SCC(=O)NC3CCCCC3)o2)cc1OC,56.3% (active)
17,COc1cc(/C=N/O)cc(Br)c1OCc1cccc(Cl)c1,4.4% (inactive)
18,Cc1ccc(C)c2[nH]c(=O)c(CCNC(=O)CC(C)C)cc12,29.7% (inactive)
19,CCS(=O)(=O)n1nc(-c2ccc(OC)cc2)nc1SC,46% (inactive)
20,CCCCC(=O)Nc1ccc(C(=O)NCCCn2ccnc2)cc1,37.9% (inactive)
21,O=C(Nc1nccs1)C1CCCN1S(=O)(=O)c1cccc2cccnc12 (stereo unspecified),54.2% (active)
22,CCOc1[nH]n(-c2ccc(Cl)cc2)c(=O)c1C=Nc1ccc(O)cc1,13.5% (inactive)

row,Compound,inhibition
1,Nc1ccc(Oc2ccc(Cl)cc2)cc1,85.1% (active)
2,CC(C)C(NC(=O)OCc1ccccc1)C(=O)OCC(=O)N1C(C)CCCC1C (stereo unspecified),40.3% (inactive)
3,Cc1cc(NS(=O)(=O)c2ccccc2)no1,-16.4% (inactive)
4,CC1(C)CC(O)C(CCC(O)c2ccccc2)C(C)(C)N1 (stereo unspecified),-6.9% (inactive)
5,O=C(O)[C@@H]1CCCN1c1ncnc2sc3c(c12)CCC3,6.9% (inactive)
6,CCOC(=O)Cc1csc(NC(NC(=O)OCC)(C(F)(F)F)C(F)(F)F)n1,13.5% (inactive)
7,Cn1c(=NC(=O)c2cnccn2)sc2ccccc21,-2.4% (inactive)
8,COc1ccc(-c2cc(C(F)(F)F)nc(S(C)(=O)=O)n2)cc1OC,12.6% (inactive)
9,O=C(Nc1ccccc1)c1cccnc1Nc1ccccc1,2.2% (inactive)
10,COc1cc(-c2nc(-c3ccncc3)no2)cc(OC)c1OC,83.6% (active)
11,Cc1c(Nc2cc(N3CCCC(C)C3)c3nonc3c2[N+](=O)[O-])c(=O)n(-c2ccccc2)n1C (stereo unspecified),19.5% (inactive)
12,Cc1nc(NC2=NC(C(=O)Nc3ccc(Cl)cc3)CC(=O)N2)nc2ccccc12 (stereo unspecified),2.5% (inactive)
13,CC(=O)OC(C(=O)NC1CCCCC1)c1ccccc1 (stereo unspecified),20.2% (inactive)
14,CN(C)c1cc[n+](Cc2ccccc2)cc1,-3.4% (inactive)
15,CCOc1ccc(C(O)Cn2c(=N)n(CCN3CCCCC3)c3ccccc32)cc1 (stereo unspecified),9.8% (inactive)
16,O=C(CN1CCN(c2ncc(C(F)(F)F)cc2Cl)CC1)Nc1ccc2c(c1)OCO2,22% (inactive)
17,Cc1ccc(NC(=O)NCC(c2cccnc2)N2CCOCC2)cc1 (stereo unspecified),-7.8% (inactive)
18,CCC(CC)C(=O)N1CC(=O)Nc2ccc(Br)cc2C1c1ccccc1 (stereo unspecified),47.6% (inactive)
19,COC(=O)c1c(-c2ccc(C)cc2)csc1N,24.4% (inactive)
20,CCNC(=S)NNC(=O)Cc1ccccc1,18.2% (inactive)
21,CCOC(=O)C(=O)Nc1nc(-c2ccccc2)c(CC)s1,3.5% (inactive)
22,CCCc1nc2sc3c(c2c(=O)n1NC(=O)CCCl)CCCC3,88.5% (active)
